Unmarked numbers belong to inactive results. Results filed as inconclusive are left out. Where a call stands in place of a potency, no number is given. Calls of active or inactive are those of the source. Unless noted, calls come from the whole dose curve; as a rule, active = well fitted curve in the direction sought with a large enough effect in the repeat runs; inconclusive = weak or mixed curves; inactive = no such curve, though single readings can be large; an effect the other way counts as inactive or inconclusive.
Legend:
[1] = A CellTox Green Cytotoxicity Assay to monitor cytotoxicity in HepG2 cells - 0 hour (AID 1224882); note: nearly all actives have a fitted effect of over 35% in size
Method in brief: (§1)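 Using 1536-well format, dye-containing HepG2 suspension was seeded, allowed 5 h at 37 C/5% CO2, dosed by pintool with compounds, positive and negative controls, and imaged for fluorescence across 40 h.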

[2] = A CellTox Green Cytotoxicity Assay to monitor cytotoxicity in HepG2 cells - 32 hour (AID 1224883); note: nearly all actives have a fitted effect of over 50% in size
Method in brief: as §1

[3] = A CellTox Green Cytotoxicity Assay to monitor cytotoxicity in HEK293 cells - 8 hour (AID 1224884); note: nearly all actives have a fitted effect of over 35% in size
Method in brief: (§2)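 Fluorescence intensity, read at 0, 8, 16, 24, 32 and 40 h of compound treatment, reflected dye binding to DNA of dead HEK293 cells; compounds (23 nL, DMSO) were added 5 h after plating cells with reagent.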

[4] = qHTS RealTime-Glo MT Cell Viability Assay in HepG2 cells - 16 hour (AID 1224885); note: nearly all actives have a fitted effect of over 50% in size
Method in brief: (§3)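 qHTS, HepG2, 600 cells/well, RealTime-Glo (NanoLuc + prosubstrate) added with cells; 5 h preincubation; DMSO compound addition; 37 C; luminescence at 0/8/16/24/32/40 h.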

[5] = qHTS RealTime-Glo MT Cell Viability Assay in HEK293 cells - 24 hour (AID 1224886); note: nearly all actives have a fitted effect of over 50% in size; note: potency is the fitted concentration of half-maximal effect
Method in brief: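 Assay medium contained NanoLuc luciferase plus cell-permeant prosubstrate, added with HEK293 cells at 600 cells/well. After 5 h at 37 C/5% CO2 compounds were added; plates stayed at 37 C for 40 h with serial luminescence reads.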

[6] = qHTS RealTime-Glo MT Cell Viability Assay in HEK293 cells - 8 hour (AID 1224887); note: nearly all actives have a fitted effect of over 50% in size; note: potency is the fitted concentration of half-maximal effect
Method in brief: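 Viable HEK293 cells reduce a cell-permeant prosubstrate; the product diffuses out and is consumed by NanoLuc in the medium to give light. Compounds went in after a 5 h incubation and plates were read over the treatment course.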

[7] = A CellTox Green Cytotoxicity Assay to monitor cytotoxicity in HEK293 cells - 16 hour (AID 1224888); note: nearly all actives have a fitted effect of over 35% in size
Method in brief: as §2

[8] = qHTS RealTime-Glo MT Cell Viability Assay in HepG2 cells - 0 hour (AID 1224889); note: nearly all actives have a fitted effect of over 50% in size; note: potency is the fitted concentration of half-maximal effect
Method in brief: as §3

[9] = A CellTox Green Cytotoxicity Assay to monitor cytotoxicity in HepG2 cells - 8 hour (AID 1224890); note: nearly all actives have a fitted effect of over 45% in size
Method in brief: as §1

[10] = qHTS assay to identify small molecule antagonists of the estrogen receptor alpha (ER-alpha) signaling pathway using the BG1 cell line in the presence of 0.1 nM 17-beta-estradiol - cell viability counter screen (AID 1259241); note: nearly all actives have a fitted effect of over 40% in size
Method in brief: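 Cells were plated and left 24 hr, compounds in DMSO were pinned in, 17beta-estradiol was added to 0.1 nM final, and after 22 hr CellTiter-Fluor reagent was added for 30 min before fluorescence was read.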

[11] = qHTS assay to identify small molecule antagonists of the androgen receptor (AR) signaling pathway using the MDA cell line in the presence of 0.5 nM R1881 - cell viability counter screen (AID 1259242); note: nearly all actives have a fitted effect of over 45% in size
Method in brief: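 Viability of MDA-kb2 cells was multiplexed with the luciferase AR readout; after 16 hr with compounds and R1881 at 0.5 nM final, CellTiter-Fluor fluorescence was recorded.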

[12] = qHTS assay to identify small molecule HDAC inhibitors (AID 1259364);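 note: wild-type HCT-116 cells with endogenous class I/II HDAC activity; top concentration of the series differs between compounds; nearly all actives have a fitted effect of over 45% in size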
Method in brief: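 Read-out: luminescence of HDAC-Glo I/II reagent, 30 min RT, reflecting class I/II deacetylase activity in whole HCT-116 cells pre-exposed 2 h to DMSO-dissolved compounds.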

[13] = qHTS assay to identify small molecule HDAC inhibitors - cell viability counter screen (AID 1259365)
Method in brief: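 Counter screen in wild-type HCT-116 cells: compounds dissolved in DMSO are pin-transferred onto overnight-plated cells and left 2hr at 37C. ATP-based CellTiter-Glo luminescence then measures viable cells.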

[14] = qHTS assay to identify small molecule antagonists of the sonic hedgehog signaling (Shh) pathway - cell viability counter screen (AID 1259367); note: nearly all actives have a fitted effect of over 55% in size
Method in brief: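 Using CellTiter-Fluor, viability of Gli1-Luc reporter 3T3 cells is read by fluorescence in the wells used for the Shh luciferase assay. Treatment lasts 23 hr with conditioned medium, then reagent 1 hr at 37C.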

[15] = qHTS assay to identify small molecule agonists of the sonic hedgehog signaling (Shh) pathway (AID 1259368; calls by dose curve;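 note: NIH/3T3-derived 3T3Gli1-Luc cells carrying a stable Gli1-driven firefly luciferase reporter; series mostly up to about 92 µM; nearly all actives have a fitted effect of over 15% in size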)
Method in brief: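 A Gli1 transcriptional response element controlled firefly luciferase in 3T3Gli1-Luc cells. Compounds and a positive control were added 4 hr after plating, and cells were incubated a further 24 hr at 37 C before luminescence detection.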

[16] = qHTS assay to identify small molecule antagonists of the sonic hedgehog signaling (Shh) pathway (AID 1259369; calls by dose curve; note: nearly all actives have a fitted effect of over 45% in size)
Method in brief: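 For antagonist detection, the reporter line received test compounds together with conditioned medium, incubated 24hr at 37 C, 5% CO2, then luminescence was recorded following 30min room-temperature luciferase reagent incubation.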

[17] = qHTS assay to identify small molecule agonists of the sonic hedgehog signaling (Shh) pathway - cell viability counter screen (AID 1259366); note: nearly all actives have a fitted effect of over 50% in size
Method in brief: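 Cells are plated at 2,000 per well and left 4hr at 37C, 5% CO2 before compound addition. After 23hr of treatment, CellTiter-Fluor reagent is added for 1hr at 37C and fluorescence is measured.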

[18] = target: Estrogen receptor (Homo sapiens) (UniProt P03372); assay: qHTS assay to identify small molecule antagonists of the estrogen receptor alpha (ER-alpha) signaling pathway using the BG1 cell line in the presence of 0.1 nM 17-beta-estradiol (AID 1259244); note: nearly all actives have a fitted effect of over 50% in size
Method in brief: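 Estradiol at 0.1 nM (final) stimulates the endogenous ER-alpha of VM7Luc4E2 cells carrying an ERE-driven luciferase; compounds are co-incubated 22 h at 37C and luciferase output quantified by luminescence.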

[19] = qHTS assay to identify small molecule phospholipidosis (PLD) inducers (AID 1259344; active = well fitted curve in the direction sought with a large enough effect; an effect the other way counts as inactive or inconclusive)
Method in brief: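 Fluorescent phospholipid staining (LipidTOX Red) measured by automated microscopy in fixed HepG2 cells after 24 h treatment; nuclei counterstained with Hoechst 33342; amiodarone as reference inducer.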

Sequence of Estrogen receptor (Homo sapiens) (P03372 whole entry, looked up): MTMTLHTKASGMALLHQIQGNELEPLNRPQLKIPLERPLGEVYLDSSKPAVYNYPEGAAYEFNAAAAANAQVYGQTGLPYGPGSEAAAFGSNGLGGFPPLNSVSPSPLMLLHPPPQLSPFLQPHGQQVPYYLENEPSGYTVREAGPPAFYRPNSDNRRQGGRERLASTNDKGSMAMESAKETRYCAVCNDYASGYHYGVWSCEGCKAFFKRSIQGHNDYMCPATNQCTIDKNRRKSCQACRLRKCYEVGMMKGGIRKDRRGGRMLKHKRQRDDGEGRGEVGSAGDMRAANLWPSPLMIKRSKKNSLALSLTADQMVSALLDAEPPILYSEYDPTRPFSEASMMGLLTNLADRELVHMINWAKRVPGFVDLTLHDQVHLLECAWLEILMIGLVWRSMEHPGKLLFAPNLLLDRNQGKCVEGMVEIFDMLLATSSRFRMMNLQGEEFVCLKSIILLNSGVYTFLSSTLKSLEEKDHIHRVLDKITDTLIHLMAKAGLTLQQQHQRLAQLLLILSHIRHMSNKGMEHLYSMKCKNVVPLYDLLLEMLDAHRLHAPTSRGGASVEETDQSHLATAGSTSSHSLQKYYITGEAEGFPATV

Compound | Potency [1] | Potency [2] | Potency [3] | outcome [4] | Potency [5] | Potency [6] | Potency [7] | Potency [8] | Potency [9] | Potency [10] | Potency [11] | Potency [12] | outcome [13] | Potency [14] | Potency [15] | Potency [16] | Potency [17] | Potency [18] | Potency [19]
CC(C)(O)C(=O)O | inactive | inactive | inactive | inactive | inactive | inactive | inactive | inactive | inactive | inactive | inactive | inactive | inactive | inactive | inactive | inactive | – | – | –
Cc1c(Cl)cccc1[N+](=O)[O-] | inactive | inactive | inactive | inactive | inactive | inactive | inactive | inactive | inactive | inactive | inactive | inactive | inactive | inactive | – | – | inactive | – | –
N#C[C@@H]1CC(F)(F)CN1C(=O)CNC1CC2CCC(C1)N2c1ncccn1 (stereo not given in full) | inactive | inactive | inactive | inactive | inactive | inactive | inactive | inactive | inactive | inactive | inactive | inactive | inactive | inactive | inactive | – | – | inactive | –
CC(=O)OCC(=O)[C@@]1(O)CC[C@H]2[C@@H]3CCC4=CC(=O)C=C[C@]4(C)[C@@]3(F)[C@@H](O)C[C@@]21C | inactive | inactive | inactive | inactive | inactive | inactive | inactive | 3.01 µM (active) | inactive | inactive | inactive | inactive | inactive | inactive | inactive | inactive | inactive | – | inactive
O=c1[nH][nH]c2ccccc12 | inactive | inactive | inactive | inactive | inactive | inactive | inactive | inactive | inactive | inactive | inactive | inactive | inactive | inactive | inactive | inactive | inactive | – | –
CCc1ccc(C(=O)C(C)CN2CCCCC2)cc1 (stereo not given) | inactive | inactive | inactive | inactive | inactive | inactive | inactive | inactive | inactive | inactive | inactive | inactive | inactive | inactive | inactive | inactive | inactive | – | inactive
CC(C)Cc1nccs1 | inactive | inactive | inactive | inactive | inactive | inactive | inactive | inactive | inactive | inactive | inactive | inactive | inactive | inactive | inactive | inactive | inactive | – | –
CC(C)NC(=O)c1ccccc1N | inactive | inactive | inactive | inactive | inactive | inactive | inactive | inactive | inactive | inactive | inactive | inactive | – | inactive | inactive | – | inactive | inactive | –
Cc1nc2sccn2c(=O)c1CCN1CCC(=C(c2ccc(F)cc2)c2ccc(F)cc2)CC1 | inactive | inactive | inactive | inactive | 3.38 µM (active) | 3.01 µM (active) | inactive | inactive | inactive | inactive | inactive | inactive | inactive | inactive | inactive | – | inactive | – | –
CC/C=C\CCO | inactive | inactive | inactive | inactive | inactive | inactive | inactive | inactive | inactive | inactive | inactive | inactive | inactive | inactive | inactive | – | inactive | – | –
O=C(OC1C[C@H]2CC[C@@H](C1)[N+]21CCCC1)C(O)(c1ccccc1)c1ccccc1 (stereo not given in full) | inactive | inactive | inactive | inactive | inactive | inactive | inactive | inactive | inactive | inactive | inactive | inactive | inactive | inactive | inactive | inactive | inactive | – | inactive
CCCCC(CC)COCCC#N (stereo not given) | inactive | inactive | inactive | inactive | inactive | inactive | inactive | inactive | inactive | inactive | inactive | inactive | inactive | inactive | inactive | inactive | inactive | – | –
O=C1C=CCCC1 | inactive | inactive | inactive | inactive | inactive | inactive | inactive | inactive | inactive | inactive | inactive | inactive | inactive | inactive | – | inactive | inactive | inactive | –
CCCOC(C)=O | inactive | inactive | inactive | inactive | inactive | inactive | inactive | inactive | inactive | inactive | inactive | inactive | inactive | inactive | inactive | – | – | inactive | –
CC(=O)S[C@H](C(=O)N[C@H]1Cc2ccccc2[C@H]2CCC[C@@H](C(=O)O)N2C1=O)C(C)C | inactive | inactive | inactive | inactive | inactive | inactive | inactive | inactive | inactive | inactive | inactive | inactive | inactive | inactive | inactive | inactive | inactive | – | –

Source: PubChem BioAssay (Tox21)
